Experimental data as given in PubChem BioAssay (Tox21).
Records with an inconclusive call do not appear. Where a call stands in place of a potency, no number is given. Calls of active or inactive are those of the source. Calls follow the shape of the dose curve; as a rule, active = well fitted cell-killing curve with a large enough effect in the repeat runs; inconclusive = weak or mixed curves, or effect the other way; inactive = no such curve, though single readings can be large or run the other way.

assay: qHTS assay to identify small molecule agonists of the vitamin D receptor (VDR) signaling pathway - cell viability counter screen (AID 743224); conditions: VDR-bla HEK293T viability, CellTiter-Glo luminescence, 16 h; series mostly up to 62.6 µM; also: nearly all actives have a fitted effect of over 50% in size
Description: U.S. Tox21 Program National Center for Advancing Translational Sciences [NCATS] NIH Chemical Genomics Center [NCGC] U.S. Environmental Protection Agency [EPA] National Institutes of Environmental Health Sciences [NIEHS] National Toxicology Program [NTP] U.S. Food and Drug Administration [FDA] Tox21 Assay Overview: The vitamin D receptor (VDR), a member of nuclear hormone receptor superfamily, plays a critical role in calcium homeostasis and bone metabolism. It is also involved in cell differentiation and growth, and thrombogenicity. […] The cytotoxicity of the Tox21 compound library against the VDR-bla cell line was tested in parallel by measuring the cell viability using CellTiter-Glo assay (Promega, Madison, WI) in the same wells.
Tox21 Assay Protocol Summary: VDR-bla cells were dispensed at 2,000 cells/6 uL/well into black wall/clear-bottom 1536-well plates using a Multidrop Combi (Thermo Fisher Scientific, Waltham, MA) dispenser. After the assay plates were incubated at a 37C and 5% CO2 for 4 h, 23 nL of compounds dissolved in DMSO, positive controls or DMSO only was transferred to the assay plate by a Pintool station (Kalypsys, San Diego, CA). The plates were incubated at 37C and 5% CO2 for 16 h. After 1 uL of LiveBLAzerTM B/G FRET substrate was added using a Bioraptr Flying Reagent Dispenser (FRD) workstation (Beckman Coulter, Indianapolis, IN, USA), the plates were incubated at room temperature for 2 h, and fluorescence intensity was measured by an Envision plate reader (PerkinElmer, Shelton, CT). For cell viability readout that measures cytotoxicity, 3 ul/well of CellTiter-Glo reagent was added into the assay plates using a FRD. After 30 min incubation at room temperature, the luminescence intensity in the plates was measured using a ViewLux (PerkinElmer) plate reader.

| Structure (SMILES) | Potency | activity change, negative = cytotoxicity |
| --- | --- | --- |
| CCCCCCC(O)CCOC(C)=O (stereo not given) | inactive |  |
| Cc1cccc2sc(N)nc12 | inactive |  |
| CC(=O)N[C@@H](Cc1ccc(O)cc1)C(=O)O | inactive |  |
| CCOC(=O)Oc1ccc(CCNC(=O)[C@H](CCSC)NC(C)=O)cc1OC(=O)OCC | inactive |  |
| CC1CCc2nccnc21 (stereo not given) | inactive |  |
| CN1C(CSCC(F)(F)F)Nc2cc(Cl)c(S(N)(=O)=O)cc2S1(=O)=O (stereo not given) | inactive |  |
| C=CC(=O)O | inactive |  |
| COc1cc(NC(C)CCCN)c2ncccc2c1 (stereo not given) | inactive |  |
| CC(C(=O)O)c1ccc(C(=O)c2cccs2)cc1 (stereo not given) | inactive |  |
| CCOC(=O)C(C)O (stereo not given) | inactive |  |
| O=C(NS(=O)(=O)/C=C/c1ccccc1)c1ccc(F)cc1Cl | inactive |  |
| CS(=O)(=O)c1ccc([C@@H](C[C@H]2CCC(=O)C2)C(=O)Nc2cnccn2)cc1Cl | inactive |  |
| O=C1NC(=O)c2cccc3cccc1c23 | inactive |  |
| C=CC(=O)NC(C)C | inactive |  |
| CC1CCC(C(C)CS)CC1S (stereo not given) | inactive |  |
| Cc1c[nH]c2ccccc12 | inactive |  |
| C=C(C)C(=O)OCCC(F)(F)C(F)(F)C(F)(F)C(F)(F)C(F)(F)C(F)(F)F | inactive |  |
| CC(C)(C)NCC(O)COc1cccc2c1C[C@H](O)[C@H](O)C2 (stereo not given in full) | inactive |  |
| O=C(O)CCC(=O)c1ccc(-c2ccccc2)cc1 | inactive |  |
| C1CCCCC1 | inactive |  |

| Structure (SMILES) | Potency | activity change, negative = cytotoxicity |
| --- | --- | --- |
| COC(=O)Nc1nc2ccc(C(=O)C3CC3)cc2[nH]1 | inactive |  |
| CNC1CCCN(c2c(F)cc3c(=O)c(C(=O)O)cn(C4CC4)c3c2OC)C1 (stereo not given) | inactive |  |
| CCOCCC(=O)OCC | inactive |  |
| COc1ccc(/C=C/C(=O)c2ccc(OC)cc2OC)cc1 | inactive |  |
| [Cl][Nd]([Cl])[Cl] | inactive |  |
| Nc1cccc2c(N)cccc12 | inactive |  |
| CC(C)(C)C(O)/C=C/c1ccc2c(c1)OCO2 (stereo not given) | inactive |  |
| CCCCCCCC/C=C/C(=O)O | inactive |  |
| CC(=O)C(C)=O | inactive |  |
| CCN(CC)c1cccc(O)c1 | inactive |  |
| O=C(O)CCC(=O)OC[C@@H](NC(=O)C(Cl)Cl)[C@H](O)c1ccc([N+](=O)[O-])cc1 | inactive |  |
| CC(C)C(O)C(C)(C)CO (stereo not given) | inactive |  |
| CC(C)(C(=O)c1cccnc1)c1cccnc1 | inactive |  |
| CC(O)Cn1cnc2c1c(=O)n(C)c(=O)n2C (stereo not given) | inactive |  |
| CC12CC3CC(C)(C1)CC(N)(C3)C2 | inactive |  |
| SCCc1cnccn1 | inactive |  |
| CCOC(=O)N1CCC(Nc2ccc(Cl)cc2N)CC1 | inactive |  |
| O=P(O)(O)Oc1ccccc1 | inactive |  |
| ClC1=C(Cl)C1(Cl)Cl | inactive |  |
| CC1=CC[C@@H]2C[C@H]1C2(C)C |  | 3.15% [at 13.2 µM] (inactive) |
